MPTP inh: blocks calcium-induced mitochondrial swelling. inhibition, % at 10 µM. isolated mouse mitochondria, Ca2+ swelling absorbance, 30 min. actives 1.4% (n = 360,000);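 active = inhibition of 50% or more, scaled per plate between neutral and stimulator controls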;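 also: 0% = DMSO wells given calcium and 100% = 1 mM EGTA wells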
NR3A LBD binder: NR3A (human) ligand-binding domain modulation; actives 2.5% (n = 340,000); NR3A LBD differential scanning fluorimetry, Tm shift; 0% = protein alone, 100% = glycine-bound protein; AID 1259313; Tm shift relative to glycine control, % at 25 µM;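 active = melting temperature shift of at least 10% of the positive control shift, at one fixed dose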
FAS TE block: FAS thioesterase (human) inhibition; P49327; recombinant FAS-TE, OMFH fluorogenic substrate, fluorescence endpoint; inhibition, % at 15 µM; actives 0.67% (n = 360,000); AID 602261;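 active = compounds whose normalised, plate-corrected inhibition of enzyme fluorescence in the single-dose primary screen is 50% or more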;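 also: 0% = DMSO with enzyme and 100% = substrate without enzyme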
Myeloid diff MLP: promotes myeloid progenitor differentiation; ER-HoxA9 myeloid progenitors, lysozyme-GFP differentiation, flow cytometry; calls only at 10 µM; actives 1% (n = 360,000);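 active = normalized GFP-positive differentiation at or above the plate's own cutoff, the solvent-only control mean plus 3 SD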;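 also: cells exposed to compound for four days before flow analysis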
rCAG binder: r(CAG) repeat RNA binding | TO-PRO-1 dye displacement fluorescence | inhibition, % at 3 µM | actives 1.3% (n = 370,000);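 active = inhibition above the plate cutoff, the mean of all test compounds on that plate plus 3 SD, cut at about 35% in these data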;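 also: 0% = DMSO alone and 100% = 100 µM mitoxantrone as full dye displacement; higher means more dye released from RNA so lower well fluorescence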
rCAG bind conf: r(CAG) RNA repeat binding, confirmation. AID 652065. TO-PRO-1 dye displacement fluorescence. inhibition, % at 3 µM. shares compounds with rCAG binder. actives 70% (n = 4,300);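 active = inhibition above a per-plate cutoff, the mean inhibition of sample wells plus 3 SD, cut at about 35% in these data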;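 also: loss of TO-PRO-1 fluorescence as compound displaces dye from 1x1 AA loop RNA; 0% = DMSO only wells and 100% = 100 µM mitoxantrone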
DNA CAG counter: disrupts DNA CAG TO-PRO-1 complex, flagging rCAG hits. shares compounds with rCAG binder. d(CAG) DNA oligo TO-PRO-1 dye displacement, fluorescence. inhibition, % at 3 µM. actives 94% (n = 4,300). AID 652068;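 active = inhibition above its plate's cutoff, the mean test-well inhibition plus 3 SD, cut at about 4.8% in these data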;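 also: 0% = DNA dye mix with DMSO and 100% = 100 µM mitoxantrone; hits displace the dye from DNA and so lower well fluorescence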
* marks the source's active call; other numbers are inactive results. The list is not random: actives were taken first. Their share in the collection is about 5.7%.

Results for CCOc1ccc(NS(=O)(=O)c2ccc(C(=O)N(C)CC(=O)Nc3cccc(OC)c3)cc2)cc1 ?
MPTP inh: 2; NR3A LBD binder: -5; FAS TE block: 6; Myeloid diff MLP: inactive; rCAG binder: 14

Results for CCSc1nnc(NC(=O)CSc2sc3c(O)cc(=O)[nH]c3c2C#N)s1 ?
MPTP inh: 0; NR3A LBD binder: 2; FAS TE block: 0; rCAG binder: 58*; rCAG bind conf: 63*; DNA CAG counter: 28*

What do the screens show for `NS(=O)(=O)c1ccc(N/N=C/c2cn(-c3ccccc3)nc2-c2cccs2)cc1`?
MPTP inh: 2; NR3A LBD binder: 34*; FAS TE block: 13; Myeloid diff MLP: inconclusive; rCAG binder: 36*; rCAG bind conf: 25; DNA CAG counter: 15*

Results for COC(=O)c1cc(=O)n(-c2ccc(C(F)(F)F)cc2)[nH]1 ?
MPTP inh: 4; NR3A LBD binder: -1; FAS TE block: -4; Myeloid diff MLP: inactive; rCAG binder: 61*; rCAG bind conf: 5; DNA CAG counter: 3

How did Cc1cc(C(=O)N/N=C/c2cc(Br)cc([N+](=O)[O-])c2O)c2ccccc2n1 do in these assays?
MPTP inh: 9; NR3A LBD binder: 1; FAS TE block: 37; Myeloid diff MLP: inactive; rCAG binder: 49*; rCAG bind conf: 58*; DNA CAG counter: 20*

How did COc1ccc([C@@H]2CC=C(C(=O)O)[C@H](c3ccc(F)cc3)N2S(=O)(=O)c2ccc(Cl)cc2)cc1 do in these assays?
MPTP inh: 1; NR3A LBD binder: -1; FAS TE block: 2; Myeloid diff MLP: inactive; rCAG binder: 58*; rCAG bind conf: 47*; DNA CAG counter: 15*

Results for CCOc1ccc(NS(=O)(=O)c2ccc(C(=O)NCc3ccccn3)cc2)cc1 ?
MPTP inh: 0; NR3A LBD binder: 5; FAS TE block: -3; Myeloid diff MLP: inactive; rCAG binder: 0

What do the screens show for `O=C(NCc1cccnc1)C1CCN(C(=O)c2ccc(Cl)cc2Cl)CC1`?
MPTP inh: 0; NR3A LBD binder: -1; FAS TE block: -1; Myeloid diff MLP: inactive; rCAG binder: -3

What do the screens show for `CCc1nnc(NS(=O)(=O)c2ccc(N/C=C(\C=O)c3nc4cc(Cl)ccc4o3)cc2)s1`?
MPTP inh: 8; NR3A LBD binder: 0; FAS TE block: 31; Myeloid diff MLP: inactive; rCAG binder: 42*; rCAG bind conf: 76*; DNA CAG counter: 40*

Results for C#CCNC(=O)C[C@@H]1C(=O)N2CCCC3=C2[C@@]1(C(=O)OC)CCCC3 ?
rCAG binder: 3

Results for COC(=O)CN1C(=O)[C@H]2[C@@H](/C=C/c3ccccc3)N3C(=O)CN(Cc4ccc(-c5ccccc5)cc4)C(=O)[C@@]3(C)[C@H]2C1=O ?
MPTP inh: -1; NR3A LBD binder: 2; FAS TE block: 3; Myeloid diff MLP: inactive; rCAG binder: 3

How did COc1ccc(O)c(-c2cc(C(F)(F)C(F)F)nc(-c3ccccc3)n2)c1 do in these assays?
MPTP inh: -2; NR3A LBD binder: -4; FAS TE block: 21; Myeloid diff MLP: inactive; rCAG binder: 1

What do the screens show for `CC(Oc1ccc(Cl)cc1Cl)C(=O)NC1=NN(c2ccccc2)C(=O)C1` (configuration not stated)?
MPTP inh: 1; NR3A LBD binder: -3; FAS TE block: 3; Myeloid diff MLP: inactive; rCAG binder: 58*; rCAG bind conf: 53*; DNA CAG counter: 25*

What do the screens show for `CCc1ccc(N(CC(=O)NCc2ccc(F)cc2)C(=O)c2csnn2)cc1`?
MPTP inh: 0; NR3A LBD binder: 0; FAS TE block: -5; Myeloid diff MLP: inactive; rCAG binder: -1

How did Cc1ccc(C)c(S(=O)(=O)/N=C2\C=C(NS(=O)(=O)c3ccccc3)C(=O)c3ccccc32)c1 do in these assays?
MPTP inh: 15; NR3A LBD binder: -3; FAS TE block: 8; Myeloid diff MLP: inactive; rCAG binder: 67*; rCAG bind conf: 90*; DNA CAG counter: 69*

How did O=C(O)c1cc([N+](=O)[O-])ccc1NCCCc1ccccc1 do in these assays?
MPTP inh: -3; NR3A LBD binder: -13; FAS TE block: 3; Myeloid diff MLP: inactive; rCAG binder: 37*; rCAG bind conf: 31; DNA CAG counter: 6.5*

What do the screens show for `O=C(CCN1C(=O)/C(=C\C=C\c2ccccc2)SC1=S)Nc1cccc(C(=O)O)c1`?
MPTP inh: 0; NR3A LBD binder: -13; FAS TE block: 3; Myeloid diff MLP: inactive; rCAG binder: 86*; rCAG bind conf: 84*; DNA CAG counter: 54*

How did CC(C)C[C@H]1COc2cccc(N3CCOCC3)c2S(=O)(=O)N1 do in these assays?
rCAG binder: 0

Results for O=C(c1ccccc1)N1CCC2CCN(CCc3ccccc3)CC21 (configuration not stated) ?
rCAG binder: 2

How did C=CCn1c(SCc2c(C)noc2C)nc2sc3c(c2c1=O)CCCCC3 do in these assays?
MPTP inh: 15; NR3A LBD binder: 1; FAS TE block: 24; Myeloid diff MLP: inactive; rCAG binder: 40*; rCAG bind conf: 7; DNA CAG counter: 4.7*

How did Cc1nc(SC(C)C(=O)Nc2cccc(C(F)(F)F)c2)c2c(C)c(C(=O)O)sc2n1 (configuration not stated) do in these assays?
MPTP inh: 4; NR3A LBD binder: -3; FAS TE block: 8; Myeloid diff MLP: inactive; rCAG binder: 37*; rCAG bind conf: 60*; DNA CAG counter: 21*

What do the screens show for `COc1ccc(S(=O)(=O)Nc2nc3ccccc3s2)cc1`?
MPTP inh: 1; NR3A LBD binder: -8; FAS TE block: -2; Myeloid diff MLP: inactive; rCAG binder: 21

Results for O=C(O)c1cccc(N2C(=O)/C(=C/c3ccc(SCc4ccc(Cl)cc4)o3)SC2=S)c1 ?
MPTP inh: 1; NR3A LBD binder: 15*; FAS TE block: -21; Myeloid diff MLP: inactive; rCAG binder: 67*; rCAG bind conf: 88*; DNA CAG counter: 61*

What do the screens show for `COc1ccc(NC(=O)CCc2nc(-c3ccc(C)cc3)no2)cc1Cl`?
MPTP inh: 20; NR3A LBD binder: -1; FAS TE block: 21; Myeloid diff MLP: inactive; rCAG binder: 1

How did CCn1c2ccccc2c2cc(NC(=O)c3ccccc3-c3ccccc3C(=O)O)ccc21 do in these assays?
MPTP inh: 1; NR3A LBD binder: -5; FAS TE block: 1; Myeloid diff MLP: inactive; rCAG binder: 75*; rCAG bind conf: 65*; DNA CAG counter: 26*

What do the screens show for `CCCC(=O)OC12CCCN(C1)/C(=C/c1ccc(C#N)cc1)C2` (configuration not stated)?
rCAG binder: 4

From PubChem BioAssay
